# HTT-AS promoter: HTT-AS promoter activation | HEK293 HTT-AS promoter firefly luciferase reporter, 24 h; response scale: percent change from vehicle, -100% = no light | Potency, µM (series often up to 57.5 µM), for the others: top-dose activity change, positive = activation, hits mostly activators | hit rate 0.24% among 48,000 | AID 1508624; further: potency means the concentration at half of the fitted maximal effect; nearly all actives have a fitted effect of over 55% in size
#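 Quantitative HTS used concentration series of up to 57.5 uM final on HEK293 luciferase reporter cells, 24 h at 37 degrees C. Readout was Dual-Glo firefly luminescence.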
# NTMT1 inh: blocks human N-terminal methyltransferase 1 activity; Potency, µM (top dose mostly 114 µM), without a hit: top-dose activity change, negative = inhibition, actives largely listed as inhibitors; hit rate 2.5% among 59,000; NTMT1 MTase-Glo SAH luminescence, purified enzyme; AID 1645870; Q9BV86;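 further: potency means the concentration at half of the fitted maximal effect; plate controls were DMSO vehicle for no effect and no enzyme for full effect; nearly all actives have a fitted effect of over 65% in size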
# Target sequence (Q9BV86 whole entry, looked up): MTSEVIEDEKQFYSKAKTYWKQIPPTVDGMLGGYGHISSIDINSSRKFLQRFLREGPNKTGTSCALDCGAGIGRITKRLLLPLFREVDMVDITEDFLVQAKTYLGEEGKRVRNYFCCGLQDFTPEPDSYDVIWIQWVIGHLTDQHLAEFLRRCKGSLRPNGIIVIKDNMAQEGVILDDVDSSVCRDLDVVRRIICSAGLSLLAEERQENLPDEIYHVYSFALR
# HTT promoter inh: inhibits huntingtin promoter activity; HEK293 HTT promoter firefly luciferase reporter, 24 h; Potency, µM (highest dose often 57.5 µM), for inactives: top-dose activity change, negative = inhibition, hits mostly inhibitors; hit rate 0.93% among 48,000; further: potency means the concentration at half of the fitted maximal effect; nearly all actives have a fitted effect of over 50% in size
#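 Luminescence was read after Dual-Glo reagent and a 10 min room-temperature incubation. Values were normalized to vehicle (0% activity) and zero RLU (-100% activity). Reporter HEK293 cells had been exposed to compounds (up to 57.5 uM final) for 24 h.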
# Sfp qHTS opt: inhibits purified B. subtilis Sfp PPTase | shares compounds with NTMT1 inh | purified Sfp PPTase enzyme activity, qHTS | Potency, µM (top dose mostly 114 µM), for inactives: at the top dose activity change, negative = inhibition, hits mostly inhibitors | hit rate 78% among 230 | AID 540350
# Bsub HM489 growth: Sfp PPTase inhibitors: growth inhibition of B. subtilis HM489. B. subtilis HM489 (acpS-) growth, BacTiter-Glo, 5 h. AID 540353. Potency, µM (top dose mostly 114 µM), for inactives: at the highest dose activity change, negative = inhibition, most hits filed as inhibitors. shares compounds with NTMT1 inh. hit rate 50% among 220
# Sfp PPTase gel: inhibitors of Bacillus subtilis Sfp PPTase, gel-based followup | shares compounds with NTMT1 inh | purified Sfp PPTase, gel-based product detection | Potency, µM (doses to about 250 µM), without a hit: at the top dose activity change, negative = inhibition, usual class: inhibitors | hit rate 54% among 220 | AID 540355
# Sfp gel: Sfp phosphopantetheinyl transferase inhibition, gel detection; hit rate 90% among 45; purified Sfp PPTase, gel-based product detection; AID 602362; shares compounds with NTMT1 inh; Potency, µM (highest dose often 250 µM), inactives show at the top dose activity change, negative = inhibition, actives largely listed as inhibitors
# Sfp inh SAR2: Sfp phosphopantetheinyl transferase inhibition, SAR round 2; shares compounds with NTMT1 inh; hit rate 87% among 230; Potency, µM (series often up to 57.1 µM), for inactives: top-dose activity change, negative = inhibition, usual class: inhibitors; purified Sfp enzyme, PPTase activity, qHTS
# hGST A1-1 inh: inhibits hGST A1-1 in Sfp inhibitor counter-screen | shares compounds with NTMT1 inh | 55 tested, under 10 active | Potency, µM (highest dose often 114 µM), for the others: top-dose activity change, negative = inhibition, hits mostly inhibitors | hGST A1-1 enzyme activity counter-screen, qHTS
# HSD17B4 counter: inhibits human HSD17B4, off-target for HPGD inhibitors. purified HSD17B4, estradiol/NAD+, NADH fluorescence. Potency, µM (highest dose often 57.1 µM), for the others: at the highest dose activity change, negative = inhibition, usual class: inhibitors. hit rate 10% among 230. AID 743187. shares compounds with NTMT1 inh
# ALDH1A1 inh: inhibits human ALDH1A1, off-target for HPGD inhibitors. shares compounds with NTMT1 inh. recombinant ALDH1A1, NADH fluorescence, propionaldehyde/NAD+. Potency, µM (highest dose often 57.1 µM), for inactives: at the highest dose activity change, negative = inhibition, actives largely listed as inhibitors. hit rate 93% among 230. AID 743195
# NNMT inh: human NNMT inhibition, NTMT1 counter-screen | shares compounds with NTMT1 inh | NNMT MTase-Glo luminescence, SAH detection | Potency, µM (doses to about 57.1 µM), for the others: at the top dose activity, negative = inhibition, actives largely listed as inhibitors | hit rate 10% among 120
# Target sequence (P40261 whole entry, looked up): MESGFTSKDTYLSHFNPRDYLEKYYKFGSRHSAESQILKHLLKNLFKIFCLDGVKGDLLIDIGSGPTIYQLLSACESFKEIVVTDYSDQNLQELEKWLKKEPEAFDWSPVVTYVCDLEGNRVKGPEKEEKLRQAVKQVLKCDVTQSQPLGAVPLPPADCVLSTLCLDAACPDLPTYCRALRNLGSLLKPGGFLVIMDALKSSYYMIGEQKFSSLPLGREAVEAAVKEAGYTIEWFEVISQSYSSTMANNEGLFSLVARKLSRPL
# * = called active by the depositor; u = inconclusive; x = no result shown; ! = not confirmed by another sample; [ ] = remark or other dose. The sample as a whole holds a higher share of hits than the screen did. The call rests on the fitted dose curve; in most records, active means well fitted curve in the direction sought with a large enough effect; inconclusive means small, poorly fitted or top-dose-only effect, or another doubt; inactive means no such curve, though single readings can be large; an effect the other way counts as inactive or inconclusive.
SMILES,HTT-AS promoter,NTMT1 inh,HTT promoter inh,others
C=C1CCCC2(C)CCC(C(C)(C)OC3OC(C)C(O)C(O)C3OC(=O)/C(C)=C\C)CC12 (stereo not given),x,-1.9%[29.8 µM],x,
CC(=O)O[C@H]1CC[C@@]2(CI)C(=CC[C@@H]3[C@@H]2CC[C@]2(C)[C@@H]([C@H](C)CCCC(C)C)CC[C@@H]32)C1,x,-3.0%[12.6 µM],x,
COc1ccc(-n2nnc(-c3nc(-c4ccccc4C)no3)c2N)cc1Cl,-9.2%,1.0%,-5.6%,
COc1cc(OC)c(NC(=O)NCc2cccn2Cc2ccccc2)cc1Cl,-10.9%,-0.3%,4.1%,
CN(CC(=O)Nc1ccc(N2CCOCC2)cc1)Cc1cccc2ccccc12,x,-2.8%,x,
CC1(c2ccccc2)CC(C)(C)N(C(=O)c2ccccc2Cl)c2ccccc21 (stereo not given),-39.0%,-1.1%,-28.3%,
CC(=O)N[C@H]1CCN(c2ccc(C3=NOC(CN[S+](=O)([O-])C(C)C)C3)cc2F)C1 (stereo not given in full),x,-19.2%[57.5 µM],x,
CC(=O)Nc1ccc(-c2nnc(SCC(=O)c3ccc([N+](=O)[O-])cc3)o2)cc1,5.7%,5.1%,-14.8%,
CCN(CCN(C)C)C(=O)CNCc1cc(C(N)=O)ccn1,x,6.8%[57.5 µM],x,
Cc1ccc(-c2cc(C(=O)Nc3ccccn3)c3ccccc3n2)cc1C,x,-8.5%,x,
Nc1cc(-c2ccncc2)c[nH]c1=O,-9.1%,u,3.0%,
Cc1cc(NS(=O)(=O)c2ccc(NC(=O)Cc3ccc(Cl)cc3Cl)cc2)no1,x,10.5%,x,
CC#C[C@@H](CC(=O)O)c1ccc(OCc2cccc(-c3ccc(C(F)(F)F)cc3)c2)cc1,x,22.4µM*,x,NNMT inh=u
COc1ccnc(NC(=S)N2CCN(c3cccc(C(F)(F)F)n3)CC2)c1,x,u,x,Sfp qHTS opt=46.9µM*;Bsub HM489 growth=-15.1%;Sfp PPTase gel=u;Sfp inh SAR2=5.76µM*;HSD17B4 counter=23.8%;ALDH1A1 inh=8.57µM*
COc1cccc(NC(=S)N2CCN(c3cccc(C(F)(F)F)n3)CC2)n1,x,u,x,Sfp qHTS opt=u;Bsub HM489 growth=u;Sfp PPTase gel=4.5%;Sfp inh SAR2=u;HSD17B4 counter=-4.8%;ALDH1A1 inh=4.82µM*
Cc1ccnc(NC(=S)N[C@@H]2CCN(c3cccc(C(F)(F)F)c3)C2)c1,x,16.0%,x,Sfp qHTS opt=u;Bsub HM489 growth=u;Sfp PPTase gel=18.7%;Sfp gel=0.1%;Sfp inh SAR2=u;hGST A1-1 inh=u;HSD17B4 counter=8.6%;ALDH1A1 inh=24.1µM*
COC(=O)c1c(C)cc(OC(=O)c2c(C)cc(OC)cc2OC)cc1O[C@@H]1O[C@H](CO)[C@@H](O)[C@H](O)[C@H]1O,x,-3.9%[29.8 µM],x,
Cc1cc(C)nc(NC(=S)N2CCN(c3ccc4c(c3)OCO4)CC2)c1,x,28.2µM*,x,Sfp qHTS opt=9.37µM*;Bsub HM489 growth=6.3%;Sfp PPTase gel=0.631µM*;Sfp inh SAR2=14.5µM*;HSD17B4 counter=u;ALDH1A1 inh=4.29µM*
COc1cc(/C=C(\C#N)c2nc3ccccc3n2C)cc(OC)c1OC,u,0.2%,42.1%,
CCn1nnc2c(N3CCOCC3)nc(-c3ccc(NC(=O)Nc4ccc(C(=O)N5CCN(C)CC5)cc4)cc3)nc21,-22.6%,-17.6%,u,
CC1(C)CC[C@]2(C(=O)O[C@@H]3O[C@H](CO)[C@@H](O)[C@H](O)[C@H]3O)CC[C@]3(C)C(=CCC4[C@@]5(C)C[C@@H](O)[C@H](O)C(CO)(CO)C5CC[C@]43C)C2[C@@H]1O (stereo not given in full),x,13.7%[12.6 µM],x,
CNc1oc(-c2ccc3cnccc3c2)nc1C#N,x,2.1%,x,
Cc1ccnc(NC(=S)N2CC3CN(c4cccc(C(F)(F)F)c4)CC3C2)c1 (stereo not given),x,u,x,Sfp qHTS opt=3.73µM*;Bsub HM489 growth=5.91µM*;Sfp PPTase gel=4.78µM*;Sfp gel=1.7µM*;Sfp inh SAR2=0.73µM*;hGST A1-1 inh=u;HSD17B4 counter=-16.9%;ALDH1A1 inh=7.64µM*
CSC(Cc1ccc(Cl)cc1)C(=O)Nc1ccc(Cl)cc1C(=O)O (stereo not given),x,16.9%,x,Sfp inh SAR2=31.0%;hGST A1-1 inh=u;HSD17B4 counter=u;ALDH1A1 inh=24.1µM*
N=C(N)c1ccc2nc(-c3cc(CC(=O)NC(CC(=O)O)C(=O)O)cc(-c4cc(S(N)(=O)=O)ccc4O)c3O)[nH]c2c1 (stereo not given),x,-7.4%[57.5 µM],x,
SMILES,HTT-AS promoter,NTMT1 inh,HTT promoter inh,others
Cc1ccc(-c2onc(C)c2C)cc1S(=O)(=O)N1CCOc2ccc(Cl)cc21,-91.4%,-11.9%,u,
NC(=NCCCCCCN=C(N)/N=C(\N)Nc1ccc(Cl)cc1)/N=C(\N)Nc1ccc(Cl)cc1,-28.7%,25.1µM*!,u,NNMT inh=u
Cc1ccnc(NC(=S)Nc2cccc(C(F)(F)F)c2)c1,x,0.1%,x,Sfp qHTS opt=10.2µM*;Bsub HM489 growth=11.8µM*;Sfp PPTase gel=2.1%;Sfp gel=u;Sfp inh SAR2=22.9µM*;hGST A1-1 inh=0.21µM*;HSD17B4 counter=-2.6%;ALDH1A1 inh=21.5µM*
Fc1cc(Nc2nc(-c3ccncc3)nc3ccccc23)ccc1OC(F)(F)F,x,-2.8%,x,
COc1ccc(Cl)cc1C(=O)Nc1nc(-c2ccccc2)cs1,x,5.7%[57.5 µM],x,
COC(=O)C1=C2Nc3ccccc3C23CCN2CCCC(C(C)O)(C1)C23 (stereo not given),x,11.1%[29.8 µM],x,
Cn1ccc2cc(-c3ccc4ncnc(NCc5ccc6c(c5)OCO6)c4c3)ccc21,x,9.5%,x,
CSc1cccc(NC(=O)C2CCN(S(=O)(=O)c3ccc4[nH]c5c(c4c3)CCCCC5)CC2)c1,-25.2%,0.0%,u,
CCOC(=O)c1ccc(OCCC2CCN(c3ccc(C)nn3)CC2)cc1,x,14.6%[57.5 µM],x,
Cc1ccc(-c2cc(C(=O)NCCc3ccccc3)c3ccccc3n2)cc1C,35.2%,-7.4%,2.4%,
CC(=O)c1ccc(N2CCN(C(=O)c3cc4ccc5cccnc5c4[nH]3)CC2)cc1,-11.0%,10.3%,-0.4%,

# From PubChem
